The entries come from a sample that favours hits as a whole.
ERp5 inh – inhibitors of human ERp5; inhibition, % at 9.99 µM; 0.05% of 350,000 active; Q15084; AID 651711; ERp5 insulin aggregation, absorbance 650 nm, 90 min;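 active = mean replicate inhibition above about 25%, with every replicate also reaching it, limit read from the data, passing the limit was not always enough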
SIRT5 block – blocks human SIRT5 desuccinylation of peptide; Q9NXA8; Purified SirT5, succinyl-peptide AMC, trypsin-coupled fluorescence; inhibition, % at 15 µM; AID 652115; 1.1% of 330,000 active; in the data active = inhibition above about 15%
Target sequence (Q9NXA8 whole entry, looked up): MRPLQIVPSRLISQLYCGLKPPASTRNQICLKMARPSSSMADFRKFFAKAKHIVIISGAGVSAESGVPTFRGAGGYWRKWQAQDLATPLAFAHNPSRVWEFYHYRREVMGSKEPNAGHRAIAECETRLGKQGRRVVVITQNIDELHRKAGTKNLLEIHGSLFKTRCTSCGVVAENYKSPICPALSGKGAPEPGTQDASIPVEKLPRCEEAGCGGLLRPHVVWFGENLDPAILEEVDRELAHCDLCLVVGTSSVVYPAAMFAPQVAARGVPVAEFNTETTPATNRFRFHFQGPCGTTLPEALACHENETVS
ERAP1 inh – inhibitors of human ERAP1 aminopeptidase. Q9NZ08. recombinant ERAP1, Leu-AMC fluorescence, 60 min. inhibition, % at 10.7 µM. 0.15% of 340,000 active. AID 652197;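 active = mean replicate inhibition of at least 30%, or all replicates individually reaching that 30% level; inactive = mean below 30% and not every replicate reaching it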
PDI turbidity – blocks human protein disulfide isomerase activity; P07237; PDI insulin aggregation turbidity, A650, 90 min; inhibition, % at 10 µM; 0.052% of 350,000 active;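 active = mean inhibition across replicates of 30% or more, whatever share of single replicates reach that level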
HDAC3 inh – blocks human histone deacetylase 3. O15379. recombinant HDAC3, fluorogenic peptide/trypsin coupled, fluorescence. inhibition, % at 8.3 µM. 0.15% of 320,000 active; in the data active = inhibition above about 26%, passing the limit was not always enough
Target sequence (O15379 whole entry, looked up): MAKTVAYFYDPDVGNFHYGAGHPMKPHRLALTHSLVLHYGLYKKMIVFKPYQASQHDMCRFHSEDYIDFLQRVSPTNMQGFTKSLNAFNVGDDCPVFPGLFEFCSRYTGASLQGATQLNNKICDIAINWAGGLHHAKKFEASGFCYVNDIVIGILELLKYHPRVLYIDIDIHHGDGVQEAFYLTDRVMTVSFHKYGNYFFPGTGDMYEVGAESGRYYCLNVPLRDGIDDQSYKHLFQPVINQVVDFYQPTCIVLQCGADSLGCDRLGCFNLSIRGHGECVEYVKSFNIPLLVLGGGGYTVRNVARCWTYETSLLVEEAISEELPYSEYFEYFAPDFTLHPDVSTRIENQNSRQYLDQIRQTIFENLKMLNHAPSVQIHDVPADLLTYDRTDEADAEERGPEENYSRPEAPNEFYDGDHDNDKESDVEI
Of the large screens only hits and unclear results are named; the others gave an inactive call; ! = repeats disagree.

O=C(Nc1ccc(S(=O)(=O)Nc2nccs2)cc1)C1CC(=O)N(c2ccc(Cl)cc2)C1 (stereo not drawn)	none
COc1c(C(O)CC(C)C)ccc2c1C(=O)OCc1cc(C)cc(O)c1O2 (stereo not drawn)	HDAC3 inh inconclusive (no result: SIRT5 block, PDI turbidity)
C[C@@H]1CN([C@@H](C)CO)C(=O)c2cccc(NS(=O)(=O)c3ccc(Cl)cc3)c2O[C@@H]1CN(C)C(=O)Nc1ccc(F)cc1	none (no result: PDI turbidity, HDAC3 inh)
C[C@@H]1CN([C@H](C)CO)C(=O)c2cc(NS(=O)(=O)c3cccs3)ccc2O[C@H]1CN(C)C(=O)NC1CCCCC1	none (no result: PDI turbidity, HDAC3 inh)
CCCN(C)C[C@@H]1Oc2cc(-c3ccc(F)cc3)ccc2S(=O)(=O)N([C@H](C)CO)C[C@@H]1C	none (no result: ERp5 inh, PDI turbidity, HDAC3 inh)
CCOc1cc(/C=N/NC(=O)c2ccc(-c3csc(Nc4ccc(C)cc4)n3)cc2)ccc1OCC(=O)O	none (no result: HDAC3 inh)
CNC[C@@H]1Oc2ccc(NS(=O)(=O)c3ccc(Cl)cc3)cc2CC(=O)N([C@@H](C)CO)C[C@@H]1C	none (no result: PDI turbidity, HDAC3 inh)
COc1ccc2c3c([nH]c2c1)[C@@H](CO)N(C(=O)C1CCC1)CC31CCN(Cc2cccc(F)c2)CC1	none (no result: PDI turbidity, HDAC3 inh)
CCOC(=O)CNC(=O)c1cccnc1	none (no result: ERp5 inh, SIRT5 block, ERAP1 inh)
COc1ccc(S(=O)(=O)Nc2ccc3c(c2)C(=O)N([C@H](C)CO)C[C@@H](C)[C@@H](CN(C)Cc2ccc(C(F)(F)F)cc2)OCCCC[C@H](C)O3)cc1	SIRT5 block 17 (no result: PDI turbidity, HDAC3 inh)
O=S(=O)([O-])CCC[n+]1ccc(Oc2ccccc2)cc1	ERAP1 inh 50
COC(=O)C[C@H]1C=C[C@@H](NC(=O)c2ccccc2)[C@H](CO)O1	none (no result: PDI turbidity, HDAC3 inh)
COc1ccc(S(=O)(=O)Nc2ccc3c(c2)C(=O)N([C@H](C)CO)C[C@@H](C)[C@@H](CN(C)Cc2ccc(C(F)(F)F)cc2)OCCCC[C@@H](C)O3)cc1	SIRT5 block 15 (no result: PDI turbidity, HDAC3 inh)
COc1ccc(C(=O)n2nc(-c3ccccc3)nc2N)cc1OC	HDAC3 inh 62 (no result: ERp5 inh, SIRT5 block, ERAP1 inh)
CN1CCN(CC(=O)Nc2nc3ccccc3s2)CC1	SIRT5 block 21
Cc1noc(C)c1NC(=O)Nc1ccc2c(c1)C(=O)N([C@H](C)CO)C[C@@H](C)[C@@H](CN(C)Cc1ccc(C(F)(F)F)cc1)OCCCC[C@@H](C)O2	none (no result: PDI turbidity, HDAC3 inh)
C[C@H]1CN([C@@H](C)CO)C(=O)c2ccccc2-c2ccccc2CO[C@H]1CN(C)Cc1cccc(C(F)(F)F)c1	none (no result: PDI turbidity, HDAC3 inh)
O=C(O)c1cccc(N2C(=O)/C(=C/c3ccc(SCc4ccc(Cl)cc4)o3)SC2=S)c1	SIRT5 block 21 (no result: HDAC3 inh)
Cc1ccccc1S(=O)(=O)N1CC[C@@H]2[C@H]1c1cc(-c3ccc(C#N)cc3)ccc1N[C@@H]2CO	none (no result: PDI turbidity, HDAC3 inh)
C[C@@H]1CN([C@H](C)CO)C(=O)Cc2cc(NS(=O)(=O)c3ccc(F)cc3)ccc2O[C@H]1CN(C)S(=O)(=O)c1cn(C)cn1	none (no result: PDI turbidity, HDAC3 inh)
CCCNC(=O)N[C@@H]1CC[C@H](CCn2cc(C3CCCCC3)nn2)O[C@@H]1CO	SIRT5 block 17 (no result: PDI turbidity, HDAC3 inh)
CC(NC(=O)/C(C#N)=C/c1ccc(OCC(=O)O)cc1)c1ccccc1 (stereo not drawn)	ERAP1 inh 35
CC[n+]1c(C=C2C=C(C)OC(C)=C2)sc2ccccc21	SIRT5 block 19 (no result: HDAC3 inh)
COc1ccc(C(=O)n2nc(-c3ccc(OC)cc3)nc2N)cc1	HDAC3 inh 59
C/C=C/c1ccc([C@@H]2[C@H]3CN(S(=O)(=O)c4ccc(F)cc4)CCCCN3[C@H]2CO)cc1	SIRT5 block 16 (no result: PDI turbidity, HDAC3 inh)
Cc1ccc(S(=O)(=O)NCC[C@H]2CC[C@H](NC(=O)CCN3CCCCC3)[C@@H](CO)O2)cc1	none (no result: PDI turbidity, HDAC3 inh)
N#Cc1ccc(NC(=O)Cn2c3[n+](c4ccc(C(F)(F)F)cc42)CCCCC3)cc1	ERAP1 inh 64
Cc1c(C(=O)OCC(O)=C(C#N)c2nc3ccccc3[nH]2)oc2ccc(Br)cc12	SIRT5 block 30 (no result: HDAC3 inh)
CC=Cc1ccc2n(c1=O)C[C@H]1[C@H](CO)[C@@H](C(=O)NC3Cc4ccccc4C3)[C@@H]2N1C(C)=O (mixture of isomers)	none (no result: PDI turbidity, HDAC3 inh)
COCCCNC(=O)c1ccc2c(=O)n(Cc3ccc4c(c3)OCO4)c(=S)[nH]c2c1	none (no result: ERp5 inh, SIRT5 block, ERAP1 inh)
COC(=O)C1=C(C)NC2=C(C(=O)CCC2)C1c1ccc(-c2ccsc2C(=O)OC)o1 (stereo not drawn)	HDAC3 inh 32
CCC(=O)Nc1ccc2c(c1)C(=O)N(C)[C@@H]1CC[C@H](CC(=O)NCC3CCCCC3)O[C@H]1CO2	none (no result: PDI turbidity, HDAC3 inh)
C[C@@H]1CN([C@@H](C)CO)C(=O)c2cccc(NS(=O)(=O)c3ccccc3)c2O[C@@H]1CN(C)C(=O)Nc1ccc(F)cc1	none (no result: PDI turbidity, HDAC3 inh)
COCC(=O)N1[C@H](CO)[C@H](c2ccccc2)[C@H]1CNC(=O)c1ccccn1	none (no result: PDI turbidity, HDAC3 inh)
Cc1ccc(NC(=O)C2CCN(C(=O)c3cccs3)CC2)c(C)c1	ERAP1 inh 34
CC(OC(=O)c1ccc(NC(=O)CC#N)cc1)C(=O)NC(c1ccccc1)c1ccccc1 (stereo not drawn)	SIRT5 block 15.9
CC1=CC(C)(C)NC(=S)N1c1cccc2cc(S(=O)(=O)O)ccc12	SIRT5 block 20
C[C@@H]1CN([C@@H](C)CO)C(=O)c2cc(NC(=O)Cc3ccccc3)ccc2O[C@H]1CN(C)S(=O)(=O)c1ccc(F)cc1	none (no result: PDI turbidity, HDAC3 inh)
CCn1c(SCC(=O)Nc2ccc3c(c2)OCO3)nc2c1c(=O)n(C)c(=O)n2C	none (no result: ERp5 inh, SIRT5 block, ERAP1 inh)
CCN(CC)S(=O)(=O)c1ccc(C(=O)N2CCc3ccccc32)cc1	SIRT5 block 16
O=C(C[C@H]1CC[C@H]2[C@@H](COC[C@H](O)CN2C(=O)Nc2ccc(F)cc2)O1)NCCc1ccncc1	SIRT5 block 18 (no result: PDI turbidity, HDAC3 inh)
COc1ccccc1-c1ccc2c(c1)O[C@H](CN(C)S(=O)(=O)c1ccc(F)cc1)[C@H](C)CN([C@H](C)CO)S2(=O)=O	SIRT5 block 26 (no result: PDI turbidity, HDAC3 inh)
CCCCCCCCCCCCCCCC[N+](C)(C)Cc1ccc(F)cc1	ERAP1 inh 96, PDI turbidity 41 (no result: HDAC3 inh)
CCNC(=O)C[C@H]1CC[C@@H]2[C@H](COC[C@H](O)CN2C(=O)Nc2ccc(C(F)(F)F)cc2)O1	none (no result: PDI turbidity, HDAC3 inh)
C=CCn1ncc(OC)c(Cl)c1=O	SIRT5 block 24.3
C[C@@H]1CCCCO[C@@H](CN(C)C(=O)Nc2ccccc2)[C@H](C)CN([C@@H](C)CO)C(=O)c2cc(NC(=O)CCC(F)(F)F)ccc2O1	none (no result: PDI turbidity, HDAC3 inh)
COc1cc(/C=N/N2CCN(Cc3ccc(Cl)cc3)CC2)cc(Br)c1O	SIRT5 block 18
OC[C@@H]1[C@@H](c2ccccc2)C2(CN(Cc3nccs3)C2)N1Cc1ccncc1	SIRT5 block 16 (no result: PDI turbidity, HDAC3 inh)
CCCN1CCN(CCCNC(=O)C(CC)n2nc(C)c3sc4ccccc4c3c2=O)CC1 (stereo not drawn)	none
COc1ccc(-c2nc(N)n(C(=O)c3ccc(C)cc3)n2)cc1	HDAC3 inh 32
CCCn1cc(S(=O)(=O)c2ccc(C)cc2)c(=O)c2cc(OC)c(OC)cc21	SIRT5 block 20
